According to the OligoGym collection:

biological target: HOXA6; assay: pooled miR-30 sensor sort-seq; sequence = guide strand; settings: shRNA
Also: reference of the scale not given here.

Row | Sequence | sensor-assay potency score (higher = more potent)
1 | TTATCAGAATAGAAACACGAGG | -1.05
2 | TATCAGAATAGAAACACGAGGC | -0.218
3 | TGAGGTGTACGTCTTGTCCGGG | -0.648

biological target: HOXD12; assay: as above; settings: shRNA

Row | Sequence | sensor-assay potency score (higher = more potent)
4 | TTTGACTTGCTGGTCGCTGAGG | -0.827
5 | TGTCATGTTCAAGTTGAGCGGG | -0.623
6 | TAGGGTTTCCGCTTCTTGCGGG | -0.0363
7 | TTAGCCTGCTCTTCGGGTCCGT | -0.755
8 | TTGCTGGTCGCTGAGGTTCAGC | -1.6
9 | TATTGGACAATTCCTTGCGTTT | -1.31
10 | ATTTTGACTTGCTGGTCGCTGA | -0.889
11 | TGGAGAAGTAGAAAGAGTCTGG | -0.0412
12 | TTGGTGTCGTCCTTGAAGCCAG | -0.854
13 | TTGACTTGCTGGTCGCTGAGGT | 0.586

biological target: HOXD4; assay: as above; settings: shRNA

Row | Sequence | sensor-assay potency score (higher = more potent)
14 | TAAAATGAAATTCTTTTTCCAG | -0.413
15 | TTGGGGTCCACATACTTGGAGT | -0.994
16 | ATGATCTTTTTTCCACTTCATC | -1.7
17 | TAGTGTTGGGCAGCTTATGATC | -1.61
18 | TGCACCTTCTTCATCCAGGGGT | -0.0453
19 | TAGGACTTGCTGCCGGGTGTAG | -1.46
20 | TCGGACTGACTGTAGGCCCGGG | -0.239
21 | TTATGTTCTCAGTAGCTCCTGC | 0.0954
22 | TTATGATCTTTTTTCCACTTCA | -0.3
23 | TTTTTCCAGTTCTAGGACTTGC | -0.495
24 | TTCTTTTTCCAGTTCTAGGACT | -0.804

biological target: HP1BP3; assay: as above; settings: shRNA

Row | Sequence | sensor-assay potency score (higher = more potent)
25 | TTTTCGAATAGCAACCACTGAT | -0.782
26 | TTCGGAAACAGAACTCCTGGGC | 0.0322
27 | TTCTGAACCACAACAAAACTTC | -0.196
28 | TCTTCGGAAACAGAACTCCTGG | -0.507
29 | TTCCTCTGAACTTATGTCTGGT | 0.357
30 | TTGATTTCTGAACCACAACAAA | -1.61
31 | TATCTTCTACCTTCTCACCTAA | -0.313
32 | TACTGAGACACATATTTCCTGA | -0.347
33 | TAAGATTGCATCCATCTTGGGA | -0.272
34 | TAGACTGATCTTTCTCATCCTT | 0.288
35 | TTCTTCTGCAACCTTCTCTTAG | -0.784

biological target: HPD; assay: as above; settings: shRNA

Row | Sequence | sensor-assay potency score (higher = more potent)
36 | ATGACTTCCAGGAAGAGCGTGG | -0.0981
37 | AAACTTGTCTTGCTCTACCCAG | -0.591
38 | TTTGGTGAAGATCTGCAGGAGG | -0.36
39 | TACATGGCTGACCACCTCCCGG | -1.66
40 | TATTCCGTGTGCACCTGCGTGT | -0.504
